# Reference: PubChem BioAssay (EPA / NIEHS)
# Inconclusive results are not listed. Activity calls are given as the source filed them. The calls were made as follows: active = hit-call score of the fitted dose curve at least 0.9, where 1 is the maximum; inconclusive = response in the unintended direction; inactive = score below 0.9.
# Legend:
# [1] = target: human Elastase, ELANE (gene 1991) (UniProt P08246); experiment: NVS_ENZ_hElastase: NovaScreen (NVS) Enzymatic Assay for human Elastase (AID 2283153)
# Sequence of human Elastase, ELANE (gene 1991) (P08246 whole entry, looked up): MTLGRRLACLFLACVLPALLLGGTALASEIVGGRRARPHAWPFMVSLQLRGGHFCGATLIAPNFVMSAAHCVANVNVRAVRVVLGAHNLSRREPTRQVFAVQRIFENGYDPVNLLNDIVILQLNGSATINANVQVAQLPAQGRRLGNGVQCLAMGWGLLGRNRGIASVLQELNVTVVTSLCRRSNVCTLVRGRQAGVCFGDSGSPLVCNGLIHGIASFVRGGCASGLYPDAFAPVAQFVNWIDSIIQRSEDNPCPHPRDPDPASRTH
# Outline: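 Cell-free elastase from human neutrophils, 1.5 h after dosing, activity read by absorbance. Primary screen in duplicate at 25 uM; hits (e.g., 30% inhibition) rerun in singleton concentration-response up to 50 uM, fitted versus DMSO.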
# [2] = target: human Esterase Plasma (ES), BCHE (gene 590) (UniProt P06276); experiment: NVS_ENZ_hES: NovaScreen (NVS) Enzymatic Assay for human Esterase Plasma (ES) (AID 2283157)
# Sequence of human Esterase Plasma (ES), BCHE (gene 590) (P06276 whole entry, looked up): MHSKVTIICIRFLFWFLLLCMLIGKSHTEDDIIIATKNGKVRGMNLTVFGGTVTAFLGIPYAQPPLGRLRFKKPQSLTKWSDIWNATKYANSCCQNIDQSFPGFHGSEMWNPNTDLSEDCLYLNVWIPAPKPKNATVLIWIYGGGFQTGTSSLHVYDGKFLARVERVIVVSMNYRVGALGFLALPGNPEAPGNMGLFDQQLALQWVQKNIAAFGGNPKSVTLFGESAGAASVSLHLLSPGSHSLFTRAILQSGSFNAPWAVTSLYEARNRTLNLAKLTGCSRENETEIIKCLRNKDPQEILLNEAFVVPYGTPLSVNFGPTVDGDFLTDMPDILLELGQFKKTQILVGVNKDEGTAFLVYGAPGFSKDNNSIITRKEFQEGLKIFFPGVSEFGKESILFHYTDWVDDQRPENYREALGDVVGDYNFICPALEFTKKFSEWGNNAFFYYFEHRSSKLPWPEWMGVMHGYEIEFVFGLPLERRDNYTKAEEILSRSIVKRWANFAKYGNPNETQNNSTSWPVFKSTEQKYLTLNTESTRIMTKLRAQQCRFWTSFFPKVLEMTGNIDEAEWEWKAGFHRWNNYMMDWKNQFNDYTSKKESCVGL
# Outline: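 Esterase from human plasma, cell-free, colorimetric absorbance read 0.25 h after dosing. Screened at 25 uM in duplicate, with threshold-passing chemicals run in concentration-response up to 50 uM; loss of signal fitted versus DMSO.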
# [3] = target: human Ephrin type-B Receptor 1 (EphB1), EPHB1 (gene 2047) (UniProt P54762); experiment: NVS_ENZ_hEphB1: NovaScreen (NVS) Enzymatic Assay for human Ephrin type-B Receptor 1 (EphB1) (AID 2283154)
# Sequence of human Ephrin type-B Receptor 1 (EphB1), EPHB1 (gene 2047) (P54762 whole entry, looked up): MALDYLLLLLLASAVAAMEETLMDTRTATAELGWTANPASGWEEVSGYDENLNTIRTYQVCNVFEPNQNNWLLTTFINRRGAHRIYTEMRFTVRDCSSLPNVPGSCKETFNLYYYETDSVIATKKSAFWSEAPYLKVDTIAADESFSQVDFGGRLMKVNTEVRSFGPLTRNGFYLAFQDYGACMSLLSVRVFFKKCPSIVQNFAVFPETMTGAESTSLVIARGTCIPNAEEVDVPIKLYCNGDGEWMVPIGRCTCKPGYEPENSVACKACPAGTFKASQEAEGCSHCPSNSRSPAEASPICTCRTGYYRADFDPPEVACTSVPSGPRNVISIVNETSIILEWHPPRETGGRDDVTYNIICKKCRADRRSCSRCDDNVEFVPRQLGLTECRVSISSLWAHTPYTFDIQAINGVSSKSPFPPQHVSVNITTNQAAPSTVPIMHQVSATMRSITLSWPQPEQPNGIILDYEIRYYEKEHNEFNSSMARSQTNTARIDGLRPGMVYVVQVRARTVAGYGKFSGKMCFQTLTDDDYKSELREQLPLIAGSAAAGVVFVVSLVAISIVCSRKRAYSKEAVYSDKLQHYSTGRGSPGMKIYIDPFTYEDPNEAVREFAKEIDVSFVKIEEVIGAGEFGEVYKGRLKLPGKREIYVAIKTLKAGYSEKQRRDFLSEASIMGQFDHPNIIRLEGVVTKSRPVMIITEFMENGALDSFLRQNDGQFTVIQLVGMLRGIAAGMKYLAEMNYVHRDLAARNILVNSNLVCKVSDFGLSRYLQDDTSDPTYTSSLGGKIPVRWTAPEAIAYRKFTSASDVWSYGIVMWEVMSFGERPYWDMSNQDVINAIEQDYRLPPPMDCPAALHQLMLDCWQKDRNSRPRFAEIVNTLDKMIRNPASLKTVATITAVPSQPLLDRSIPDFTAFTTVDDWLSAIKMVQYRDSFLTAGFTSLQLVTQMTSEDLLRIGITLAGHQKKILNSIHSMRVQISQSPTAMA
# Outline: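 Cell-free kinase assay with recombinant enzyme, fluorescent substrate and electrophoretic mobility-shift separation of substrate and product; read 1 h after dosing. Single-concentration duplicate screen at 25 uM; loss of signal versus DMSO baseline.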
# [4] = target: human Ephrin type-A Receptor 2 (EphA2), EPHA2 (gene 1969) (UniProt P29317); experiment: NVS_ENZ_hEphA2: NovaScreen (NVS) Enzymatic Assay for human Ephrin type-A Receptor 2 (EphA2) (AID 2283155)
# Sequence of human Ephrin type-A Receptor 2 (EphA2), EPHA2 (gene 1969) (P29317 whole entry, looked up): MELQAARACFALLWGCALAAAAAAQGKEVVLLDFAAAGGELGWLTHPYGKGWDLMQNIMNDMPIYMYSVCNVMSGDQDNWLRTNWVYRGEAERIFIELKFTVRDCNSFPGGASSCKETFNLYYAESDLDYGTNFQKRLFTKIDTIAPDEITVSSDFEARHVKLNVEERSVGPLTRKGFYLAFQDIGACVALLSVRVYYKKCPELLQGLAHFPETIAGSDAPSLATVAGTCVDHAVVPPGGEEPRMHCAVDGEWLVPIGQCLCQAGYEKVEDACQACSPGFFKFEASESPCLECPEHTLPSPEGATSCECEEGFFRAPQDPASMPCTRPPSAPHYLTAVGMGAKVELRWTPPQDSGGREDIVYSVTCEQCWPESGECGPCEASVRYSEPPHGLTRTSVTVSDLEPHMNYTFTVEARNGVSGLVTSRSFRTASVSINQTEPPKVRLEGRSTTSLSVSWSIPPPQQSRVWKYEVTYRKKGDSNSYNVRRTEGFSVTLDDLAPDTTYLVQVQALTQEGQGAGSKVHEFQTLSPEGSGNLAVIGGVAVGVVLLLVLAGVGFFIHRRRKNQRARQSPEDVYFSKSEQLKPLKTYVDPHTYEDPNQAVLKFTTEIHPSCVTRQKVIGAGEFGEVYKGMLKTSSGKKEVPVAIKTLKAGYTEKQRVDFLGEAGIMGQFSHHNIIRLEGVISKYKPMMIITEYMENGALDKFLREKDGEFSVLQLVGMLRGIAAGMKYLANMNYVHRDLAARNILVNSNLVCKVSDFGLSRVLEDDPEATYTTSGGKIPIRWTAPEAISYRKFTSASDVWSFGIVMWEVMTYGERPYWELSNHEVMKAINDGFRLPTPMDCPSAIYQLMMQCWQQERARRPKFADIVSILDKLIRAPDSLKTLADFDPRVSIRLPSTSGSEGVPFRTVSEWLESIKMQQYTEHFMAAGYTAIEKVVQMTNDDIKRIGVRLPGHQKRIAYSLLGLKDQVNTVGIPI
# Outline: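 Cell-free recombinant EphA2 kinase with specific substrate, 1 h, fluorescence with electrophoretic mobility-shift separation of substrate and product. Primary screen at 25 uM in duplicate; hits retested in singleton concentration-response up to 50 uM, referenced to DMSO.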
# [5] = target: human Ephrin type-A Receptor 1 (EphA1), EPHA1 (gene 2041) (UniProt P21709); experiment: NVS_ENZ_hEphA1: NovaScreen (NVS) Enzymatic Assay for human Ephrin type-A Receptor 1 (EphA1) (AID 2283158);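 also: activity is signal loss versus DMSO meaning EphA1 kinase inhibition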
# Sequence of human Ephrin type-A Receptor 1 (EphA1), EPHA1 (gene 2041) (P21709 whole entry, looked up): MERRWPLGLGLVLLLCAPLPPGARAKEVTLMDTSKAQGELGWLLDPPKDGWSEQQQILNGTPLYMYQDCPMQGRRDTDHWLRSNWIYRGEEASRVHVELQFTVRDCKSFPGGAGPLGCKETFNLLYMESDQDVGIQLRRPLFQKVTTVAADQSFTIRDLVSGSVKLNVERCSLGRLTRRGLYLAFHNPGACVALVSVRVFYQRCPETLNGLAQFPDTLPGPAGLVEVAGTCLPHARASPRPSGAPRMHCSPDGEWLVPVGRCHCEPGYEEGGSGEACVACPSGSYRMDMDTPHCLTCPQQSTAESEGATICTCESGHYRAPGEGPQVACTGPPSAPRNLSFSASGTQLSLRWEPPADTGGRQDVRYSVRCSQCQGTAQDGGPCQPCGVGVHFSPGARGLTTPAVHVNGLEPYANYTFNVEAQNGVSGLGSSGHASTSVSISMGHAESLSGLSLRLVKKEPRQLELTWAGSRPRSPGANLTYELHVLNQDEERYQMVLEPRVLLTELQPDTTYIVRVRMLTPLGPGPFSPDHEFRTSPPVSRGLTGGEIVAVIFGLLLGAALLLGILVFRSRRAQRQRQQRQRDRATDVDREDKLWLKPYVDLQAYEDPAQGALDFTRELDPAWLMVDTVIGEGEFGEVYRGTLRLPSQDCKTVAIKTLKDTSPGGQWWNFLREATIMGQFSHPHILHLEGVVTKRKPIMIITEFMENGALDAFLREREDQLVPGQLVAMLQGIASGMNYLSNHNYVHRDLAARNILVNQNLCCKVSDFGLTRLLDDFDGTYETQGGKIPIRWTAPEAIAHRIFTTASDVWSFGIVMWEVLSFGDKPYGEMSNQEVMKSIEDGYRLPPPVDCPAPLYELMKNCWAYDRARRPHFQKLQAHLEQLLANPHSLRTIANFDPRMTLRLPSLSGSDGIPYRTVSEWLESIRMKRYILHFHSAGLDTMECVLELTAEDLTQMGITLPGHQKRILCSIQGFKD
# Outline: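 Chemicals first tested in duplicate at 25 uM against recombinant EphA1 with a fluorescent substrate; those passing threshold went to singleton dose-response topping at 50 uM. Activity read 1 h later as mobility-shift fluorescence, loss of signal relative to DMSO.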
# [6] = target: Histone deacetylase 3 (Homo sapiens) (UniProt O15379); experiment: NVS_ENZ_hHDAC3: NovaScreen (NVS) Enzymatic Assay for human Histone Deacetylase 3 (HDAC3) (AID 2283163)
# Sequence of Histone deacetylase 3 (Homo sapiens) (O15379 whole entry, looked up): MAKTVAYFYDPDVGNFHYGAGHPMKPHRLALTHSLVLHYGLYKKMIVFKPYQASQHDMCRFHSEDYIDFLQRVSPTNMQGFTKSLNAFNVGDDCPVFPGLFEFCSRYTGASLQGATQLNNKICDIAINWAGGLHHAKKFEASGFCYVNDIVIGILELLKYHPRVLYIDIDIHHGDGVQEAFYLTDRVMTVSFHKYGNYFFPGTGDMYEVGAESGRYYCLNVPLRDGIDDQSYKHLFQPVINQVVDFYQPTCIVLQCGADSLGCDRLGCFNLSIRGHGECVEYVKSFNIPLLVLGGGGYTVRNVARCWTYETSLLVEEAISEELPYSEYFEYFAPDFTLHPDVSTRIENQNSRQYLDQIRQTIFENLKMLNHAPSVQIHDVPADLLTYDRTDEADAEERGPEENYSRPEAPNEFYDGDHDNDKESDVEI
# Outline: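 Recombinant human HDAC3 with fluorescent substrate, 1 h after dosing; product separated from substrate by electrophoretic mobility shift and read by fluorescence. Primary screen at 25 uM in duplicate; actives (e.g. ≥30% inhibition) retested in concentration-response up to 50 uM.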
# [7] = target: Glycogen synthase kinase-3 beta (Homo sapiens) (UniProt P49841); experiment: NVS_ENZ_hGSK3b: NovaScreen (NVS) Enzymatic Assay for human Glycogen Synthase Kinase-3 beta (GSK3b) (AID 2283165)
# Outline: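 Recombinant enzyme with specific fluorescent substrate, 1 h, product separated by electrophoretic mobility shift. Primary duplicate screen at 25 uM; actives (e.g. 30% inhibition) followed in singleton concentration-response to 50 uM. Signal loss fitted versus DMSO.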
# [8] = target: Mitogen-activated protein kinase 3 (Homo sapiens) (UniProt P27361); experiment: NVS_ENZ_hMAPK3: NovaScreen (NVS) Enzymatic Assay for human Mitogen-Activated Protein Kinase 3 (MAPK 3) (AID 2283177)
# Sequence of Mitogen-activated protein kinase 3 (Homo sapiens) (P27361 whole entry, looked up): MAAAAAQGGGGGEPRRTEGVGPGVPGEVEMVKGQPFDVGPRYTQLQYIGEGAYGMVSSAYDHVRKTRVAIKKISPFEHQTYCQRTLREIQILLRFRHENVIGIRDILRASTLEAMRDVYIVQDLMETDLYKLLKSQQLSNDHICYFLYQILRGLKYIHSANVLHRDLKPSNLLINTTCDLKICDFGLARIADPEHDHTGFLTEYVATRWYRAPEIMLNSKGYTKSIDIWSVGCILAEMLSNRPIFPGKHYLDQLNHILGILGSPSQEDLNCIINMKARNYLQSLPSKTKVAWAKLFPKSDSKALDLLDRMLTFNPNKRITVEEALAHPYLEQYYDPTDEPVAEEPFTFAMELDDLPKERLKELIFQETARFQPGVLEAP
# Outline: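 Cell-free enzymatic assay with recombinant protein and specific substrate; fluorescence and electrophoretic mobility shift read-out 1 h after dosing. Primary screen duplicate at 25 uM; actives then run in concentration-response up to 50 uM, loss of signal versus DMSO.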
# [9] = target: human MAP Kinase-Activated Protein Kinase 2 (MAPKAPK2), MAPKAPK2 (gene 9261) (UniProt P49137); experiment: NVS_ENZ_hMAPKAPK2: NovaScreen (NVS) Enzymatic Assay for human MAP Kinase-Activated Protein Kinase 2 (MAPKAPK2) (AID 2283178)
# Sequence of human MAP Kinase-Activated Protein Kinase 2 (MAPKAPK2), MAPKAPK2 (gene 9261) (P49137 whole entry, looked up): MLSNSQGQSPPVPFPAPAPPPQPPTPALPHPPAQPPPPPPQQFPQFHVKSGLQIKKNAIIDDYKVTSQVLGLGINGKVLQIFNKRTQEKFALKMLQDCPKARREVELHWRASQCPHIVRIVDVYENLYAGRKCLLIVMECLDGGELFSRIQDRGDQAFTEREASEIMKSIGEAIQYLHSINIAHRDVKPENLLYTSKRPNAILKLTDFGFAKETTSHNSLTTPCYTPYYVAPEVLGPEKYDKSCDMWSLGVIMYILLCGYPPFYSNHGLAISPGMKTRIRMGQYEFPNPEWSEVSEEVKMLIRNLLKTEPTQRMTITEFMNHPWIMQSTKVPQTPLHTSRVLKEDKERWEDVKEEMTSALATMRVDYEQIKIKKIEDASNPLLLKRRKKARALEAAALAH
# Outline: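 Cell-free recombinant human MAPKAPK2 activity measured by fluorescence with electrophoretic mobility shift separation of substrate and product, 1 hr after dosing. Loss of signal versus DMSO; primary screen at 25 uM, concentration-response up to 50 uM.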
smiles,measurement,setting,value
CCOP(=S)(OCC)Oc1nc(Cl)n(C(C)C)n1,outcome,[1],inactive
same,AC50,[2],4.75 µM (active)
CC(C)=CC1C(C(=O)OCc2coc(Cc3ccccc3)c2)C1(C)C (configuration not stated),AC50,[1],33.6 µM (active)
Clc1nc(Cl)nc(Nc2ccccc2Cl)n1,outcome,[3],inactive
same,outcome,[4],inactive
same,outcome,[5],inactive
same,outcome,[6],inactive
same,outcome,[7],inactive
same,outcome,[8],inactive
same,outcome,[9],inactive
CC(C)NC(=O)N1CC(=O)N(c2cc(Cl)cc(Cl)c2)C1=O,outcome,[4],inactive
CC1(C)CCC(=Cc2ccc(Cl)cc2)C1(O)Cn1cncn1 (configuration not stated),outcome,[2],inactive
